Consider 22 sequences from the supplement of paper PMC6555819.

This experiment concerns RARb:RXRa (NR concentration 270 nM, RXRa partner concentration 90 nM). In words: PBM binding z-score (relative to random genomic background probes); higher = stronger binding; sequences stand for … in GC…GCGATTGACAGCGTAGAATGAAGG
Summed up: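 Ligand-free nuclear receptor dimers were applied to custom Agilent 4×180K protein-binding microarrays whose double-stranded probes carried direct-repeat seeds, single-nucleotide variants, half-site ablations and random human genomic background sequences in 34-nt variable regions. Incubation lasted 1 h. Binding z-scores were computed against the random background probes from regression-normalized fluorescence.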
On to GCTAGCAGGCCATTTGAGTCACTCAATGACGGGC, for which the PBM binding z-score worked out at 0.073.

TAGCCTAGGTCATTCAGGGGCCAGTATAGAAAGC had a PBM binding z-score of 3.79.

As for ATCTCTAGTTAAAGTTCAGTGAAAGATCGATAGA, the PBM binding z-score is 2.61.

With ATATGTAGGTTAGCTGGGTTCATTCAGACTAGGC, the PBM binding z-score was 1.35.

As to TCTATTAGTTCATTAGGGCAACCGAAACAGCGGA, the PBM binding z-score was 2.64.

In turn, CCTGCTAGGTCATGGTCCGCTAATCTACAGTATG gave a PBM binding z-score of 3.88.

For TGTAGCAGGCCAGAGGGTCACTCAAGAGGTACGG, the PBM binding z-score was 2.35.

CGAACTAGGTCAGAACAAGACAGTGAAGGATGAT: the PBM binding z-score was found to be 2.85.

In turn, ATCTCTAGGTAACAAGTTGAGTGAAAGAGAGGAC returned a PBM binding z-score of 0.64.

On to AGTCAAAGCTCAGGACGAGGTAACGTAAAGCACG, for which the PBM binding z-score is -0.0865.

In turn, ACTAGTTGGTCAGCTGAGGTCAGACACAATTCGG returned a PBM binding z-score of 2.86.

The sequence CCTTACGGGTCACGCGGTTATAGCACGACGAGCG came in with a PBM binding z-score of 4.33.

TCTTGTAGAGCAAGCAGGTTAAGAAAGCCTGAGT: the PBM binding z-score is -0.127.

ATACCAAGGGGATCGTGAGGTCGTTGATACTAAC showed a PBM binding z-score of 0.379.

AGTCAAAGTTCAGGTCGAGGTAACGTAAAGCACG: the PBM binding z-score amounted to 4.47.

Sequence CCAGACAGGTGAGAAGGTAACCCAGCCTCGATTA displayed a PBM binding z-score of 0.682.

Regarding CCTAGCAGGCCAATCTGGGTCACTCAAGGCTTGA, the PBM binding z-score was found to be 1.58.

In the case of TCATATAGGTACAGGTGAAAGTCGAACGATATGA, the PBM binding z-score is 0.896.

In turn, CAAACTAGGTCAAGGACAAAGTCGGTTTGTGCCA gave a PBM binding z-score of 4.15.

On to TCAAATAGGTAATACAGGTGAAAGTCGGCATCTA, for which the PBM binding z-score came to 0.777.

For GCTTGTAGATCGAGGTTAAGAAAGACTAAGCTAA, the PBM binding z-score came to 0.634.

Regarding ACTATTAGTTCAGACGAGGGCAACCGATAGGTTG, the PBM binding z-score is 2.1.
